Source: PubChem (National Center for Advancing Translational Sciences (NCATS))
The full list was thinned out, with hits kept by preference.
Shiga toxin inh: blocks Shiga toxin action in Vero cells; Vero cells, Shiga toxin protein synthesis inhibition reporter; inhibition, % at 38.7 µM; actives 9.2% (n = 290,000); in the data active = inhibition mostly above about 28%, no sharp cut-off; inactive = mostly below about 43%; also: 0% is about no effect
Cycloheximide cs: counter-screen hit for Shiga toxin inhibitors, cycloheximide; cell reporter, cycloheximide protein synthesis inhibition counterscreen; actives 12% (n = 300,000); AID 2314; max response, %; in the data active = max response mostly above about 13%, no sharp cut-off; inactive = mostly below about 14%; also: read at 38.3 µM for the half of the compounds with a filed dose; 0% is about no effect
LmPK inhibitor: LmPK (Leishmania mexicana) enzyme inhibition. actives 0.37% (n = 290,000). Potency, µM (titrated, usually from 57.5 µM), for inactives: at the top dose activity change, negative = inhibition, actives largely listed as inhibitors. Q27686. purified LmPK, Kinase-Glo ATP luminescence, 1 h; also: potency is read from the fitted curve at half-maximal effect; % is scaled to controls: 0 for no effect and ±100 for the full control effect
Target sequence (Q27686 whole entry, looked up): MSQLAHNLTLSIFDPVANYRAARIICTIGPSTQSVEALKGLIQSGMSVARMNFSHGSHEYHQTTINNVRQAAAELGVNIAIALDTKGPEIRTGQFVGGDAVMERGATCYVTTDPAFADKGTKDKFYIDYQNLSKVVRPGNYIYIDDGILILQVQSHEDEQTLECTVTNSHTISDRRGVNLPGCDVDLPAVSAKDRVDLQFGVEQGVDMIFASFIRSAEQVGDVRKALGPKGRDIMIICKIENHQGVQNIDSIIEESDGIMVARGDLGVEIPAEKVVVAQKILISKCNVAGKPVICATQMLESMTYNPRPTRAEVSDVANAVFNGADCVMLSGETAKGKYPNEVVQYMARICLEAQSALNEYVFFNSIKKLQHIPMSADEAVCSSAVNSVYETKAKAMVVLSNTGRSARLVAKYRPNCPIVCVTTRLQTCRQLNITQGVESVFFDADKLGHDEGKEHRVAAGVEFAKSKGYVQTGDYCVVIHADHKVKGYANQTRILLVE
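In 50 mM imidazole pH 7.2 with 7 mM MgCl2, LmPK (0.1 nM) turned over PEP (0.5 mM) and ADP (0.1 mM) for 1 h at room temperature. Luciferase read-out of ATP.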
RE007 growth inh: less growth of the S. pombe RE007 Vpr strain | actives 0.21% (n = 360,000) | S. pombe RE007 Vpr strain, BacTiter-Glo ATP luminescence, 24 h | Potency, µM (top dose mostly 92.2 µM), inactives show top-dose activity change, negative = less growth, most hits filed as inhibitors | AID 651644; active = well fitted falling curve with a large enough effect; inconclusive = small, poorly fitted or top-dose-only effect; inactive = no such curve, though single readings can be large or run the other way; also: potency is read from the fitted curve at half-maximal effect; % is scaled to controls: 0 for no effect and ±100 for the full control effect; nearly all actives have a fitted effect of over 50% in size
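Fission yeast strain RE007, carrying one chromosomally integrated HIV-1 vpr copy, was seeded at OD 0.01 in PMG+AL medium with 23 nL pinned compound. After 24 h at 30 °C and 99% humidity, viability was read by BacTiter-Glo luminescence.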
FBPA Giardia inh: inhibitors of Giardia lamblia fructose-1,6-bisphosphate aldolase. A8B2U2. purified Giardia FBPA. Potency, µM (titrated, usually from 59.6 µM), for the others: top-dose activity, negative = inhibition, hits mostly inhibitors. actives 0.71% (n = 290,000). AID 2451; also: potency is read from the fitted curve at half-maximal effect; % is scaled to controls: 0 for no effect and ±100 for the full control effect; nearly all actives have a fitted effect of over 55% in size
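Giardia FBPA (40 nM reagent) was preincubated 10 min at RT with compound (up to 57.5 uM final), then substrate plus GAPDH/TPI/NAD/arsenate coupling system with diaphorase/resazurin was added; resorufin fluorescence (525/598 nm) was read after 20 min.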
TbPYK inhibitor: T. brucei pyruvate kinase inhibition. Q57TT1. TbPYK enzyme, Kinase-Glo Plus ATP luminescence, 45 min. Potency, µM (doses to about 76.8 µM), inactives show at the highest dose activity, negative = inhibition, usual class: inhibitors. actives 0.12% (n = 410,000); also: potency is read from the fitted curve at half-maximal effect; % is scaled to controls: 0 for no effect and ±100 for the full control effect; nearly all actives have a fitted effect of over 50% in size
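In this concentration-response screen, enzyme-free wells defined baseline while DMSO plates tracked drift. Each reaction combined TbPYK, substrate, compound and 130 uM ADP for 45 min at room temperature. Kinase-Glo Plus luminescence gave the signal.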
The depositor's hits bear a star; ? = inconclusive; . = not tested or not shown; + = active, no number; [ ] = dose if it differs, or a comment. Unless noted, calls follow the shape of the dose curve; as a rule, active = well fitted curve in the direction sought with a large enough effect; inconclusive = small, poorly fitted or top-dose-only effect, or another doubt; inactive = no such curve, though single readings can be large; an effect the other way counts as inactive or inconclusive.

SMILES	Shiga toxin inh	Cycloheximide cs	LmPK inhibitor	RE007 growth inh	FBPA Giardia inh	TbPYK inhibitor
CN(C)/C=C/C(=O)c1ccc(Cl)c([N+](=O)[O-])c1	28	21*	6%	-17%	1%	-1%
CCOc1ccc(CCNC(=O)c2cc3c(=O)oc4ccc(C)cc4c3s2)cc1OCC	.	.	.	.	.	-8%
O=C(CS(=O)(=O)Cc1ccccc1)Nc1ccc(Br)cc1F	.	.	.	-3%	.	-2%
O=C(O)CCNc1ccc2c(c1)OCCO2	73*	42*	-8%	2%	?	-7%
O=C(CCc1ccc(CCC(=O)c2cccs2)s1)c1cccs1	53*	22*	-2%	-15%	0%	-1%
C=C[C@](C)(O)CCC1C(=C)CC(O)C2C(C)(C)CCCC12C (some centres not stated)	.	.	.	.	-2%	.
O=C(CCS(=O)(=O)c1ccccc1)N1CCOCC1	53	31*	2%	-11%	5%	-4%
CC1Oc2ccccc2C=C1/C=N/Nc1ccc(C(=O)O)cc1 (configuration not stated)	70*	33*	-2%	?	5%	-18%
CCOC(=O)CCNC(=O)N1CCN(S(=O)(=O)c2ccc3c(ccn3C)c2)CC1	.	.	.	.	.	4%
COc1ccccc1CNC(=O)COC(=O)c1cccnc1SCC(=O)NCc1ccccc1OC	68*	29*	11%	4%	-2%	-11%
COc1ccc(-c2noc(Cn3c(=O)c4ccccc4n(CC(=O)Nc4cccc(C(F)(F)F)c4)c3=O)n2)cc1	.	.	.	.	.	5%
O=C(COc1ccccc1Cl)Nc1cccnc1	73*	40*	6%	-2%	0%	-1%
CC1CCCN(C(=O)c2nn(C)c3c2CSc2ccccc2-3)C1 (configuration not stated)	31	18*	-2%	3%	?	?
CCC(=O)C1=C(c2ccc(Cl)cc2)N(C(=O)CC)n2c(C)nnc2S1	.	.	.	.	.	0%
Nc1ccccc1C(=O)OCCOc1ccccc1	87*	34*	?	-12%	1%	-3%
COc1ccc(/C=C/C(=O)N2CCCc3ccccc32)c(OC)c1	47	14*	0%	-25%	-8%	0%
CCc1ccc(S(=O)(=O)Nc2ccc(O)c3ccccc23)cc1	-3	-3	?	.	-16%	-2%
COn1c2c(c3c4nonc4ccc31)CCCC2	-20	-5	6%	-16%	?	5%
CCN(CC)C(=O)CSc1ncnc2sc(-c3ccccc3)cc12	36	34	0%	26%[3.69 µM]	-3%	.
COC(=O)CCCC1=CC2=C(c3ccccc3)C(=O)C(C)(OC(=O)C3CCCC3)C(=O)C2=CN1CCCOC(C)C (configuration not stated)	.	.	-1%[11.5 µM]	.	?	.
O=C(NCC(=O)N1CCCC(C(F)(F)F)C1)c1ccco1 (configuration not stated)	.	.	.	6%	.	-10%
Cc1ccccc1NC(=O)Cc1nc(-c2ccc3ccccc3c2)cs1	7	6	-5%	-12%	1%	-4%
C=CCOC(=O)/C(=C\c1ccccc1)NC(=O)c1ccc(C)cc1	100*	36*	0%	9%	10%	-1%
CCCCCn1cc2c(c1-c1ccc(Cl)cc1)c(=O)n(C)c(=O)n2C	.	.	.	.	.	-3%
CCOC(=O)C(SP(=S)(OC)OC)c1ccccc1 (configuration not stated)	2	6	.	.	-6%	.
SMILES	Shiga toxin inh	Cycloheximide cs	LmPK inhibitor	RE007 growth inh	FBPA Giardia inh	TbPYK inhibitor
COCC1CCCCN1Cc1cn[nH]c1-c1ccc2cc(OC)ccc2c1 (configuration not stated)	32*	19*	6%	-23%	-4%	9%
COc1ccc2c(c1)O[C@@H](c1cccc(C(F)(F)F)c1)[C@H](OC(=O)NCc1ccco1)C2=O	.	.	.	.	-1%	.
O=C1CC(O)(C(F)(F)F)Oc2c1ccc1ccccc21 (configuration not stated)	79	19*	4%	?	0%	0%
CN1C(N)=NC(=O)/C1=C\c1ccc(Br)cc1	41	13*	2%	-7%	5%	-14%
Cc1cccc(C)c1OCC(=O)Nc1nc(-c2ccc(Br)cc2)ns1	.	.	.	.	.	2%
O=C1NC(=S)SC1=Cc1cccs1	.	.	.	?	.	-6%
O=C(COc1ccc(Cl)cc1Cl)Nc1ccccn1	-23	-11	5µM*	?	-8%	?
CC(C)(C)C(=O)N1CCN(c2nc3c(F)cccc3s2)CC1	.	.	.	.	.	-16%
O=C(CNS(=O)(=O)c1cccs1)N1CCCCC1	30	8	0%	4%	-6%	-2%
CC(C)C1C(=O)Nc2ccc(S(=O)(=O)NCc3ccc(Cl)cc3)cc21 (configuration not stated)	.	.	.	.	.	-2%
Nc1c(C(=O)c2ccco2)oc2ccccc12	24*	21*	4%	.	4%	.
O=C(Nc1ccc2ncccc2c1)c1cc(Cl)ccc1Cl	34	45*	-4%	?	-10%	-7%
Cc1[nH]c2ccccc2c1/C=N/NC(=O)Nc1ccccc1	+	28*	8%	-9%	-1%	1%
Cc1ccc(-c2cc(C(=O)N/N=C/c3c[nH]c4ccccc34)n[nH]2)o1	-1	17*	2%	-3%	4%	-1%
OCCCNc1cc(-c2ccnc(Nc3cccc(Cl)c3)n2)ccn1	37*	23*	-1%	-10%	-4%	-3%
COc1ccc(CCNC(=O)CSc2nnc(-c3ccccc3)o2)cc1OC	-7	-1	0%	4%	0%	-1%
O/N=C/c1ccnc(SCc2ccccc2)n1	64*	31*	2%	8%	0%	1%
C=CCOc1ccc(/C(CC)=N/O)c(OC)c1	27	13*	-10%	-20%	3%	-7%
CC(C)c1ccc(/C=C/C(=O)NC(=S)NN2CCOCC2)cc1	15	17*	-5%	-4%	.	5%
CCCNC(=O)c1ccccc1NC(=O)c1ccc(CSc2ccccc2)cc1	26*	17*	2%	-8%	-9%	-13%
O=C(CCS(=O)(=O)c1cccs1)N1CCCC1	63*	18*	-3%	6%	0%	-1%
CN1CCN(C(=S)NC(=O)/C=C/c2cccc3ccccc23)CC1	13	-1	-14%	3%	-22%	-29%
O=C(CSc1ccccc1)NCCc1ccccc1	44*	37*	1%	36%	6%	-1%
Cc1cc(C(=O)CS(=O)(=O)c2ccccc2)cc(C)c1OC(=O)N(C)C	62*	25*	-21%	5%	1%	-8%
C=C(C)[C@]12C[C@@H](C)[C@@]34OC(Cc5ccccc5)(O[C@@H]1[C@@H]3C=C(COC(=O)Cc1cc(OC)c(O)cc1I)C[C@]1(O)C(=O)C(C)=C[C@@H]41)O2	27	36	.	.	-13%	.
O=C(CNC(=O)C1CCCCC1)Nc1ccccc1	3	9	-2%	-8%	9%	0%
